bovine MsrA act: activates bovine MsrA enzyme. 360,000 compounds, 0.3% hits. activation, % at 10.6 µM. AID 602163. purified bovine MsrA, absorbance read-out; in the data active = activation above about 7.5%
MsrA inhibitor: inhibitors of bovine MsrA. purified bovine MsrA, absorbance read-out. inhibition, % at 15.5 µM. 360,000 compounds, 0.75% hits. AID 651718; in the data active = inhibition above about 4.5%
rCAG RNA binder: binds r(CAG) RNA repeats; AID 651821; inhibition, % at 3 µM; r(CAG) RNA repeat, TO-PRO-1 dye displacement fluorescence; 370,000 compounds, 1.3% hits;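 active = inhibition above the plate cutoff, the mean of all test compounds on that plate plus 3 SD, cut at about 35% in these data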;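 note: higher means more dye released from RNA so lower well fluorescence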
PG9 binder: PG9 antibody binding by small molecule; 360,000 compounds, 0.43% hits; TR-FRET gp120-PG9 antibody binding; inhibition, % at 6.7 µM; in the data active = inhibition above about 8.5%
sPLA2-III inh: Blocks human group III sPLA2 activity | Q9NZ20 | QFRET BODIPY PC-A2 liposome hydrolysis, fluorescence | inhibition, % at 12.2 µM | 370,000 compounds, 0.56% hits;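 active = inhibition above mean plus 3 SD of compounds lying within the high and low control bounds, cut at about 19% in these data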
Target sequence (Q9NZ20 whole entry, looked up): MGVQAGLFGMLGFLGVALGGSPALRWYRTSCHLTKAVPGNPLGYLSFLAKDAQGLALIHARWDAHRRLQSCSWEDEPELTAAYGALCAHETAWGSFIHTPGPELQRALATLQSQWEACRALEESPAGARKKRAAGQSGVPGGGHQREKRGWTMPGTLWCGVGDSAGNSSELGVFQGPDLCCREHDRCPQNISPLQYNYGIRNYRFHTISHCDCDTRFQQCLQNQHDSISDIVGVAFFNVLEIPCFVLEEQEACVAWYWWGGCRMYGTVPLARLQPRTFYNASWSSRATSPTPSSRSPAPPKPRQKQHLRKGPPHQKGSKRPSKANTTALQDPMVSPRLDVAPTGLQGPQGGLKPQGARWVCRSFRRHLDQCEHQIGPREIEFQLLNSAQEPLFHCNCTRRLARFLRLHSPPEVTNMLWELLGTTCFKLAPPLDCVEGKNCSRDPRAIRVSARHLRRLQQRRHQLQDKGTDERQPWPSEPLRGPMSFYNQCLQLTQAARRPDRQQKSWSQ
sPLA2 confirm: human GIII-sPLA2 inhibition, confirmation. inhibition, % at 12.2 µM. AID 743280. 2,000 compounds, 34% hits. shares compounds with sPLA2-III inh. recombinant hGIII-sPLA2, BODIPY PC-A2 QFRET fluorescence;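 active = mean inhibition across triplicates above the hit cutoff set in the earlier primary screen, cut at about 19% in these data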
BODIPY interf: optically interferes with 535nm fluorescence in sPLA2 counter-screen. shares compounds with sPLA2-III inh. BODIPY FL product fluorescence interference, QFRET. inhibition, % at 12.2 µM. 2,000 compounds, 8.5% hits. AID 743282;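 active = average inhibition above the solvent-only control mean plus 3 SD, cut at about 6% in these data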
BODIPY interf DR: 535nm optical interference dose response, HGIII-sPLA2 counter-screen; IC50, µM; shares compounds with sPLA2-III inh; 240 tested, under 10 active; AID 743455; BODIPY FL product fluorescence interference, cell-free;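 active = IC50 at or below 10 µM; inactive = IC50 above 10 µM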
Each line names hits and unclear results; the compound was inactive in the other large screens (follow-up assays come after a bar, where shown). An excerpt weighted towards active compounds, which were near 3.2% of everything screened.

Cc1ccc(O)c(N=Nc2nccs2)c1	sPLA2-III inh 24.6 | sPLA2 confirm inactive | BODIPY interf 9.9
O=C(NCC1CCCO1)c1c(O)c2ccccc2[nH]c1=O (stereo not given)	none
COc1cccc(-c2cn(-c3cccc(C(F)(F)F)c3)c(=S)[nH]2)c1	none
CC(C)(C)NC(=S)N1CCC2CC1c1cc(-c3ccc4c(c3)OCO4)ccc12 (stereo not given)	sPLA2-III inh 22 | sPLA2 confirm inactive | BODIPY interf inactive
O=C(NNC(=S)Nc1ccccc1)NNC(=S)Nc1ccccc1	sPLA2-III inh 34.2 | sPLA2 confirm 28.6 | BODIPY interf inactive | BODIPY interf DR inactive
CC1(C(=O)NC(=S)NNC(=O)c2ccncc2)CCCCC1	sPLA2-III inh 26.4 | sPLA2 confirm 20.1 | BODIPY interf inactive
COc1ccccc1OCC(=O)Nn1c(=S)[nH]c2ncccc2c1=O	sPLA2-III inh 24.3 | sPLA2 confirm inactive | BODIPY interf inactive
COc1ccc(C(=O)NC(=S)NNC(=O)c2ccccc2C)cc1	sPLA2-III inh 24.8 | sPLA2 confirm 29.1 | BODIPY interf inactive
COC(=O)[C@]12C[C@H](CC(=O)NCCCCc3ccccc3)C(=O)N(Cc3ccco3)C1=C[C@H](C(C)(C)C)O[C@@H]2C	none (no result: bovine MsrA act, MsrA inhibitor, PG9 binder)
COc1ccc(-n2ccc(=O)c(C(=O)Nc3ccc(S(=O)(=O)Nc4nccs4)cc3)n2)cc1	none
O=C(O)c1cccc(Nc2ccc3nonc3c2[N+](=O)[O-])c1	sPLA2-III inh 20 | sPLA2 confirm inactive | BODIPY interf inactive
COc1cc(/C=N/n2nnnc2N)ccc1OC(C)=O	none
Cc1c(-c2csc(N)n2)c2ccccc2n1C	sPLA2-III inh 20 | sPLA2 confirm inactive | BODIPY interf inactive
C/C(=N\NC(=O)c1ccc(N(C)C)cc1)c1ccc(C)c(C)c1	sPLA2-III inh 31 | sPLA2 confirm inactive | BODIPY interf inactive
O=C1C(C=Nc2ccccc2O)=C(O)c2ccccc21	none
CCN(CC)C(=O)c1cccc(NC(=O)CCc2nc3sc4c(c3c(=O)[nH]2)CCCC4)c1	none
COCCCN1C(=O)[C@H](CC(=O)N2CCN(C(=O)C3CC3)CC2)[C@]2(C(=O)OC)CCCCC=C12	none (no result: bovine MsrA act, MsrA inhibitor, PG9 binder)
CC1CCc2nc3sc4c(c3c(N)c2C1)CCCC4 (stereo not given)	sPLA2-III inh 20 | sPLA2 confirm inactive | BODIPY interf inactive
COc1cccc(-n2sc3c(c2=S)-c2cc(OC)ccc2NC3(C)C)c1	sPLA2-III inh 27 | sPLA2 confirm inactive | BODIPY interf inactive
COc1ccc(/C(C)=N/NC(=O)c2cccc(S(=O)(=O)N3CCCC3)c2)c(O)c1	sPLA2-III inh 35 | sPLA2 confirm 24 | BODIPY interf inactive
Cc1cccc(NC(=S)NCCCN2CCOCC2)c1	sPLA2-III inh 19.3 | sPLA2 confirm inactive | BODIPY interf inactive
C[C@]12c3[nH]c4cc(-c5ccco5)ccc4c3CCN1C(=O)[C@@H](CC(=O)NCCc1ccccn1)C[C@@H]2C(=O)N1CCCCC1	none
CC(=O)OCC(=O)N1CCN(C(=O)C(=O)c2cccc(C(F)(F)F)c2)CC1	sPLA2-III inh 22.2 (no result: bovine MsrA act) | sPLA2 confirm inactive | BODIPY interf inactive
COc1cc2cc(C(=O)NCCc3ccccc3)[nH]c2cc1OC	none
COC(=O)CSc1nnc(-c2ccc(NS(=O)(=O)c3ccc(C)c(C)c3)cc2)o1	none (no result: bovine MsrA act, MsrA inhibitor, PG9 binder)
CC(C)Oc1ccc(CC(=O)NNC(=S)Nc2ccccc2)cc1	sPLA2-III inh 28.9 | sPLA2 confirm 29.5 | BODIPY interf inactive | BODIPY interf DR inactive
CCc1ccc(Cn2c(=O)n(Cc3ccc(C(=O)NCCCOC)cc3)c(=O)c3ccccc32)cc1	none (no result: bovine MsrA act, MsrA inhibitor, PG9 binder)
O=C(O)Cc1sc(N/N=C\c2ccncc2)nc1-c1ccccc1	sPLA2-III inh 26 | sPLA2 confirm inactive | BODIPY interf inactive
CCOC(=O)C1=CC[C@@H](c2ccc(F)cc2)N(S(=O)(=O)c2ccc(C)cc2)[C@H]1c1ccccc1	none
O=S1(=O)c2ccc(N3CCSCC3)cc2Oc2ccccc2CN1Cc1cn(Cc2ccc(C(F)(F)F)cc2)nn1	none (no result: bovine MsrA act, MsrA inhibitor, PG9 binder)
CCN1Cc2nnn(Cc3ccccc3)c2-c2cc(N3CCCC3)ccc2S1(=O)=O	none (no result: bovine MsrA act, MsrA inhibitor, PG9 binder)
COC(=O)CSc1nnc(-c2n[nH]c3c2CCC3)n1N	none (no result: bovine MsrA act, MsrA inhibitor, PG9 binder)
O=c1oc(-c2cccc(C(F)(F)F)c2)nn1-c1ccc(C(F)(F)F)cn1	sPLA2-III inh 21 | sPLA2 confirm 42 | BODIPY interf 25
COC(=O)C[C@@H]1CC[C@@H]2[C@@H](COc3ccc(NS(=O)(=O)c4ccc(F)cc4)cc3C(=O)N2C)O1	none (no result: bovine MsrA act, MsrA inhibitor, PG9 binder)
COC(=O)[C@]12C[C@H](CC(=O)N3CCSCC3)C(=O)N(CCC3=CCCCC3)C1=C[C@H](C(C)(C)C)O[C@@H]2C	none (no result: bovine MsrA act)
CC(=O)N1CCN(c2ccc(NCc3ccc(-c4ccc(Br)cc4)o3)cc2)CC1	sPLA2-III inh 19.6 | sPLA2 confirm 19.7 | BODIPY interf inactive
CCCCCC(=O)NNC(=S)NC(=O)c1ccccc1[N+](=O)[O-]	sPLA2-III inh 21 | sPLA2 confirm 33 | BODIPY interf inactive | BODIPY interf DR inactive
COc1cc(CN(C(=S)NCC(=O)NC2CCCC2)C2CCCC2)cc(OC)c1OC	sPLA2-III inh 23 | sPLA2 confirm inactive | BODIPY interf inactive
COc1ccc(C(=O)NNC(=S)NC(=O)C(C)(C)C)cc1	sPLA2-III inh 22.8 | sPLA2 confirm 19.4 | BODIPY interf inactive
CC(=O)Nc1ccc(NC(C)=C(C#N)C#N)cc1	sPLA2-III inh 20 | sPLA2 confirm inactive | BODIPY interf inactive
Cc1cc(C(=O)NNC(=S)NC2CCCCC2)cs1	sPLA2-III inh 25 | sPLA2 confirm 37 | BODIPY interf inactive | BODIPY interf DR inactive
CC1CN(C(=O)C2CC2)C(C)CN1C(=O)C1CC1 (stereo not given)	sPLA2-III inh 25 | sPLA2 confirm inactive | BODIPY interf inactive
O=C(CC(=O)N/N=C/c1ccccc1O)NCc1cccnc1	sPLA2-III inh 19.4 | sPLA2 confirm inactive | BODIPY interf inactive
CCCCNc1cc(NC(C)=O)cc2cc(OC)c(OC)cc12	none
COC(=O)[C@]12C[C@H](CC(=O)N3CCCC3)C(=O)N(Cc3ccc(Cl)cc3Cl)C1=C[C@H](COCc1ccccc1)O[C@@H]2C	none (no result: bovine MsrA act, MsrA inhibitor, PG9 binder)
O=C(N/C(=C/c1ccc(Cl)cc1)c1nc2ccccc2[nH]1)c1ccco1	none
COc1ccc(-n2c(SCC(=O)Nc3ccc(C(=O)O)cc3)nnc2-c2cccs2)cc1	none
O=C(NNC(=S)NC(=O)c1ccccc1[N+](=O)[O-])c1ccccc1Cl	sPLA2-III inh 36 | sPLA2 confirm 31 | BODIPY interf inactive | BODIPY interf DR inactive
Cc1ccc(NC(=S)NNC(=O)c2ccccc2OC(F)F)cc1	sPLA2-III inh 26.0 | sPLA2 confirm 21.3 | BODIPY interf inactive

From PubChem BioAssay
